Assay outcomes (PubChem BioAssay)
TGFb SMAD3 inh: qHTS for Inhibitors of TGF-b | AID 588855, 2011 | Potency, µM (doses to about 46.1 µM), for inactives: at the top dose activity, negative = inhibition, hits mostly inhibitors | HepG2 CAGA-GFP TGF-b/SMAD3 reporter, GFP fluorescence, 18 h; TGF-beta stimulated, 500 pg/mL final | 410,000 compounds, 1.2% hits; note: % is set by controls: 0 for no effect and ±100 for the full control effect; nearly all actives have a fitted effect of over 65% in size
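Using HEPG2 CAGA-GFP reporter cells at 1000 cells/well, we pinned test compounds, stimulated with recombinant TGF-beta (500 pg/mL final) and measured total well GFP after 18 h.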
HepG2 tox: qHTS for Inhibitors of TGF-b: Cytotox Counterscreen; Potency, µM (titrated, usually from 46.1 µM), for inactives: at the highest dose activity change, negative = cytotoxicity, most hits filed as cytotoxic; 410,000 compounds, 0.76% hits; HepG2 CAGA-GFP viability, ATP luminescence, 18 h
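HepG2 CAGA-GFP cells (1000/well, DMEM with 1% FBS) received compound, then TGF-beta at 500 pg/mL final, and were incubated 18 hours at 37 degrees C. Viability was read by CellTiter-Glo luminescence. Media-only wells were set as complete cell-killing and DMSO as no toxicity.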
ATXN viability: Viability Counterscreen for Primary qHTS for Inhibitors of ATXN expression | S2 cells (HEK-293 line with an ATXN2-luciferase reporter) viability, CellTiter-Fluor protease fluorescence, 24 h | AID 651635, 2014 | 400,000 compounds, 0.49% hits | Potency, µM (highest dose often 56.7 µM), hits mostly cytotoxic; note: nearly all actives have a fitted effect of over 40% in size
Nrf2 block: Nrf2 qHTS screen for inhibitors | Potency, µM (titrated, usually from 46 µM), for inactives: top-dose activity change, negative = inhibition, actives largely listed as inhibitors | A549 ARE-Fluc reporter, luciferase luminescence, 18-24 h | 360,000 compounds, 2.1% hits; note: % is set by controls: 0 for no effect and ±100 for the full control effect; nearly all actives have a fitted effect of over 60% in size
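Two sequential reads on A549 ARE_Fluc cells exposed to compound for 18-24 h: a CellTiter-Fluor fluorescence read for viability, then a luciferase luminescence read for Nrf2/ARE activity.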
A549 tox: Nrf2 qHTS screen for inhibitors: counterscreen for cytotoxicity; AID 504648, 2011; Potency, µM (series often up to 46 µM), for inactives: at the top dose activity change, negative = cytotoxicity, usual class: inhibitors; 390,000 compounds, 0.16% hits; A549 ARE-Fluc cells, CellTiter-Fluor viability, 18-24 h; note: % is set by controls: 0 for no effect and ±100 for the full control effect
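A549 ARE-Fluc cells in 5% FBS OPTI-MEM, 5000 cells/well, rested 2 h then exposed to compounds in concentration-response for 18-24 h at 37 °C. Viability by CellTiter-Fluor fluorescence (Ex 405/Em 525) after 30 min; luciferase luminescence (BugLite, 15 min, RT) read afterwards.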
ATXN2 expr inh: Primary qHTS for Inhibitors of ATXN expression. HEK-293 ATXN2-luciferase reporter, luminescence, 24 h. Potency, µM (top dose mostly 57 µM), for inactives: top-dose activity change, negative = inhibition, most hits filed as inhibitors. 360,000 compounds, 0.72% hits. AID 1745845, 2022; note: % is set by controls: 0 for no effect and ±100 for the full control effect; nearly all actives have a fitted effect of over 55% in size
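ATXN2-luciferase reporter cells (luciferase flanked by upstream and downstream ATXN2 gene portions) were treated 24 h at 37 °C with compounds at up to 57 uM. SteadyGlo luminescence gave expression; GF-AFC fluorescence gave viability.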
Starred values were filed as active, the others as inactive; i = inactive; ? = inconclusive; . = not tested or not shown; ! = not confirmed by another sample; [ ] = dose if it differs, or a comment. An excerpt weighted towards active compounds, which were near 3.8% of everything screened. Calls come from the whole dose curve; as a rule, active = well fitted curve in the direction sought with a large enough effect; inconclusive = small, poorly fitted or top-dose-only effect, or another doubt; inactive = no such curve, though single readings can be large; an effect the other way counts as inactive or inconclusive. Potency is the fitted concentration of half-maximal effect.

SMILES | TGFb SMAD3 inh | HepG2 tox | ATXN viability | Nrf2 block | A549 tox | ATXN2 expr inh
CCCS(=O)(=O)c1ncc(Cl)c(C(=O)N(Cc2ccccc2)Cc2ccco2)n1 | 8.9µM* | 4µM* | . | 16µM* | ? | .
COc1cccc(-c2nc(CS(=O)(=O)CC(=O)Nc3c(C)cc(C)cc3C)c(C)o2)c1 | 10µM* | -79% | . | -3% | -4% | .
COC(=O)c1ccc(OCC(=O)c2ccc(O)cc2O)cc1 | 2% | -29% | i | 8.2µM* | 0% | 9%
COc1ccc(OC)c(/C=C/c2sc3ccccc3[n+]2C)c1 | -2% | 2% | . | . | . | .
CCN(CC)S(=O)(=O)c1ccc(C(=O)Nc2nnc(-c3ccco3)o2)cc1 | -8% | -46% | i | ? | -18% | .
Cc1ccc(NC(=O)c2ccc(OCc3c(C)noc3C)cc2)cc1C | 9% | -24% | i | 18µM* | ? | -29%
CCc1[nH]nc(C(=O)N2CCCC(N3CCN(c4ccccc4C)CC3)C2)c1C (stereo not drawn) | ? | -14% | i | -19% | 6% | -5%
CN(C)C(=O)c1ccc(NC(=O)c2cccc(S(=O)(=O)N3CCN(Cc4ccccc4)CC3)c2)cc1 | -14% | 0% | i | 18µM* | -4% | -15%
COc1cccc(C(C)(O)c2nc(-c3ccc(F)cc3OC)cs2)c1 (stereo not drawn) | 2% | -15% | i | . | . | -2%
COc1ccc(CNC(=O)c2nn(-c3ccccc3C)nc2CO)cc1 | 0% | -21% | . | -25% | 1% | .
Cc1ccccc1-c1csc2ncnc(Sc3nnnn3C)c12 | . | . | . | -10% | 1% | .
CC(=O)N1CCN(c2cc(N3CCc4ccccc4C3)c(F)cc2[N+](=O)[O-])CC1 | ? | 4% | ? | 23µM* | ? | ?
Cc1c(Cl)cccc1NC(=O)COC(=O)c1c2c(nc3ccccc13)CCN(Cc1ccccc1)C2 | ? | -34% | i | 21µM* | ? | -18%
Cn1nnnc1Sc1ncnc2scc(-c3ccccc3Br)c12 | ? | -19% | ? | 21µM* | -3% | 25µM*
O=C(NCc1cccc(F)c1)c1cccc(OC2CCN(C(=O)C3CC3)CC2)c1 | -16% | 4% | i | 23µM* | -3% | -17%
Cc1cc(C)n(-c2nc(NCCCN(C)C)c3c4c(sc3n2)COC(C)(C)C4)n1 | -5% | -14% | i | 9% | -12% | 10%
O=C(COC(=O)c1ccccc1Br)Nc1ccc2[nH]c(=O)[nH]c2c1 | -10% | 0% | i | -5% | -17% | 8%
CCOC(=O)C1CCCN(Cc2nc(N)nc(Nc3ccc(Cl)cc3)n2)C1 (stereo not drawn) | 15% | 0% | i | 26µM* | -18% | -5%
Cc1ccc(C)c(S(=O)(=O)C(C#N)c2nc3ccccc3nc2N2CC(C)OC(C)C2)c1 (stereo not drawn) | -24% | -29% | i | 13µM* | . | -22%
Cn1c(NCc2ccccc2F)nc2ccccc21 | ? | -16% | i | 111% | 2% | 19%
COc1ccc(-n2c(N)c(C(=O)NCc3ccco3)c3nc4ccccc4nc32)cc1 | ? | -33% | i | ? | -4% | ?
CC1CCN(S(=O)(=O)c2ccc(NC(=O)C3CCN(C(=O)c4ccco4)CC3)cc2)CC1 | -23% | 0% | i | 13µM* | 2% | -18%
CCN(C(=O)COC(=O)C1CCC(C(C)(C)C)CC1)c1c(N)n(Cc2ccccc2)c(=O)[nH]c1=O (stereo not drawn) | -7% | -9% | . | 13µM* | -20% | ?
N=c1ccn2c(n1)OC1C(O)C(CO)OC12 (stereo not drawn) | 7% | 8% | ? | 0.18µM* | 0% | .
Cc1cccc(C)c1Nc1sc(C(=O)c2ccccc2)c(N)c1C(=O)Nc1ccc(F)cc1 | 11µM* | -57% | . | . | -12% | ?
SMILES | TGFb SMAD3 inh | HepG2 tox | ATXN viability | Nrf2 block | A549 tox | ATXN2 expr inh
CCc1cccc(NC(=O)C(Cc2ccccc2)NS(=O)(=O)c2ccc3c(c2)c(=O)n(C)c(=O)n3C)c1 (stereo not drawn) | 4.5µM* | -31% | i | -8% | -17% | -32%
COc1cc(NC2CCCCC2O)c2nc(-c3ccc(Cl)cc3)ccc2c1 (stereo not drawn) | ? | -43% | i | ? | 9.2µM* | 27%
COc1ccccc1CNc1nc(NCc2ccc3occc3c2)c2sccc2n1 | ? | 11µM* | ? | . | . | ?
CC(C)N(C)c1ncnc2c1ncn2[C@H]1CN(Cc2cccs2)C[C@@H](CO)O1 | 13% | -2% | i | . | . | 5%
COc1ccc(C=CC(=O)c2ccc3cc(OC)c(OC)cc3c2)cc1OC | ? | -74% | . | . | . | .
COc1ccc(S(=O)(=O)Nc2ccccc2)cc1 | -2% | -1% | i | -9% | 2% | -20%
CCOc1ccc(CCN2C(=S)N([C@@H](Cc3ccc(O)cc3)CN3CCCC3CN3C(=S)NC[C@@H]3Cc3ccc(O)cc3)C[C@@H]2CC(C)C)cc1 (stereo partly drawn) | ? | 0% | i | 16µM* | -11% | ?
COc1ccc(S(=O)(=O)CCC(=O)N2CCN(c3ccc([N+](=O)[O-])cc3)CC2)cc1 | ? | -23% | ? | ? | -20% | -25%
CCOC(=O)c1c(SC)n(-c2ccccc2)c(=S)n(-c2ccccc2)c1=O | -9% | -6% | i | -1% | 0% | -5%
Cc1cccc(C)c1-n1c(SCC(=O)N2CC(=O)Nc3ccccc32)nc2ccccc2c1=O | -3% | -14% | ? | 23µM* | -16% | -13%
CCCSc1nc2c(cnn2-c2ccc(C)cc2)c(=O)[nH]1 | -1% | -2% | i | 18µM* | -22% | -5%
O=C(CCCN1C(=O)/C(=C/c2ccc3c(c2)OCO3)SC1=S)Nc1ccc(C(=O)O)cc1 | -9% | -16% | i | 10µM* | 3% | ?
CCCCN(C(=O)CC1CCCC1)c1c(N)n(Cc2ccccc2)c(=O)[nH]c1=O | -10% | -6% | ? | . | . | .
COc1cc(O)c2c(c1)OC(C)(C)CC2=O | -1% | 1% | i | 2% | 4% | -30%
O=C(O)c1ccc2c3c(ncnc13)-c1ccccc1C2=O | 0.79µM* | 1µM* | i | 2.6µM* | 3.3µM* | ?
